This is part of a sample that, as a whole, favours compounds with a hit. Of some 83,000 tested, about 20% had one in any assay.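 Note: values are percent growth. 100 is the growth of untreated cells, values between 100 and 0 indicate rising inhibition; between -100 and 0 indicates cell death.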 Unmarked numbers belong to inactive results. Calls of active or inactive are those of the source. Rule for the calls: active = growth percent below 10; inactive = the rest.
Each compound was assayed on MDA-MB-468 breast (assay: NCI-60 one-dose screen, 48 h (100 = growth as untreated, 0 = no growth, -100 = all killed)). Conditions: 10 µM unless noted.
With `CC1=C(C)C(=O)C(Nc2cccc(C(=O)OC(C)(C)C)c2)=CC1=O` the growth was 37.5%. For `O=c1[nH]c(NCc2nnnn2-c2ccc(Br)cc2)nc2sc3c(c12)CCCC3`, the growth was 96.9%. Compound `CC(=O)c1nn(-c2ccccc2)c(=Nc2ccccc2)cc1C` has a growth of 91.9%. `Cc1cc(C)c2c(n1)sc1c(Nc3ccc(Cl)cc3)ncnc12` was tested, and the growth was 19%. In the case of `Cc1ccc(C2=Nc3c(N)nc(N)nc3NC(c3cccc(Nc4ccnc5cc(C(F)(F)F)ccc45)c3)C2)cc1` (stereo not given), the growth is reported as 14.7%. `Nc1[nH]n2cc(-c3ccc(F)cc3)nc2c1N=Nc1ccc(S(N)(=O)=O)cc1` showed a growth of 83.4%. `CCOC(=O)C1C(=O)C=C(c2ccc(OC)cc2)CC1c1sc(N(C)Cc2ccccc2)nc1Cl` (stereo not given) showed a growth of 58.3%. Work on `CCN(C(=O)c1cc2ncccc2[nH]1)[C@H]1CCC[C@@H](NCc2cccc(F)c2)C1` yielded a growth of 107%. `CC(C)Oc1nc2c(c(=O)n(C)c(=O)n2C)n1C` showed a growth of 109%. `COc1cc(N=C2C(=O)N(Cc3ccccc3)c3ccccc32)cc(OC)c1OC` was tested, and the growth was 103%. With `COC1=C(C)C(=O)c2c(c(CCCl)c3n2CCC3OC(C)=O)C1=O` (stereo not given) the growth was 85.5%. With `C=C1C(=O)O[C@H]2[C@H]1CC/C(Cn1cc(-c3cc(C(F)(F)F)cc(C(F)(F)F)c3)nn1)=C\CC[C@@]1(C)O[C@@H]21` the growth was -56.7% (active). For `CCOc1ccccc1C(=O)N1CCN(c2cc(Cl)cc(Cl)c2)CC1`, the growth was 3.92% (active). Compound `C=CC(=O)Nc1cccc(-c2nc(SC)nc(Nc3cccc(OC)c3)c2C#N)c1` has a growth of 69.7%. Compound `CCn1c(SCCc2ccccc2)nnc1-c1nn(-c2ccc(Cl)cc2Cl)c(-c2ccc(Cl)cc2)c1C` has a growth of 45.9%. `COc1ccc(CNS(=O)(=O)/N=C2\NC(=O)NC2=C(Cl)Cl)cc1` gave a growth of 19.4%. `C(=N\Nc1ncnc2sc3c(c12)CCNC3)/c1cccc2ccccc12` was tested, and the growth was 72.1%. With `c1ccc(-c2c(-c3ccccc3)[n+](Cc3ccc4ccccc4c3)c(-c3ccccc3)n2Cc2ccc3ccccc3c2)cc1` the growth was -76.4% (active). Work on `CC(=O)CSc1ncnc2nc[nH]c12` yielded a growth of 40.6%. For `O=C1CC2(CCOCC2)Oc2ncccc21`, the growth was 30.4%. For `CCOc1ccc(S(=O)(=O)c2ccc(C)cc2)c2c1no[n+]2[O-]`, the growth was 103%. `Cc1ccc2c(-n3nc(C#N)c(C#N)c3N)cc(=O)[nH]c2c1` was tested, and the growth was 92.6%. `Cc1cc(=O)n(C(=O)Nc2ccccc2Cl)c2cc(O)ccc12` showed a growth of 104%. In the case of `CN1CCN(c2ccc3nc(-c4ccc5nc(-c6ccc(OCCC(C)(C)C)cc6)[nH]c5c4)[nH]c3c2)CC1`, the growth is reported as -17.9% (active). In the case of `O=C1NC(c2ccc(Cl)c(Cl)c2)=C/C1=C\c1ccccc1`, the growth is reported as 63.3%. For `CCCCc1nc(/C=N/Nc2nc(Nc3ccccc3)nc(Nc3ccc(S(N)(=O)=O)cc3)n2)c(Cl)[nH]1`, the growth was -12.5% (active). Work on `Cc1nc(-c2ccccc2)cc2c(O)c(C(=O)N/N=C/c3ccc(N(C)C)cc3)[nH]c(=O)c12` yielded a growth of 77.6%. For `Cc1ccc(C(O)C2=CC(=O)c3ccccc3C2=O)cc1` (stereo not given), the growth was 96.5%. Compound `Fc1ccc(C2CC(c3cccc(Nc4ccncc4)c3)=NN2c2ccc(Cl)cc2)cc1` (stereo not given) has a growth of 63.6%. In the case of `N#CC1(Nc2ccc3c4c(cccc24)CC3)CCCCC1`, the growth is reported as -35.3% (active). With `N#Cc1ncc(-c2cc(F)c(F)c(F)c2)c(NC2CCCCCC2)n1` the growth was 87.6%. `CCCCCCCCCCSc1ncnc2nc[nH]c12` was tested, and the growth was 8.95% (active). In the case of `CC(C)COC(=O)NC(C)(C)C`, the growth is reported as 96.5%. `O=C(COc1ccc(C2SCC(=O)N2c2ccc(F)cc2)cc1)c1ccccc1` (stereo not given) was tested, and the growth was 89.1%. `N#Cc1c(-c2ccccc2)cc(-c2ccccc2)n(CCCCC(=O)O)c1=O` gave a growth of 89.1%. With `CN1CCN(c2nc(Nc3ccc(O)cc3)nc3ccccc23)CC1` the growth was 75.2%. For `Cc1ccc(C(=O)/C(=C/c2ccc([N+](=O)[O-])cc2)S(=O)Cc2ccccc2)cc1` (stereo not given), the growth was -54.1% (active). `Nc1ccc2ccccc2c1-c1c(N)ccc2ccccc12` was tested, and the growth was 11.8%. `COc1ccc2[nH]c(=O)c(/C=N/Nc3nc(-c4ccccc4)cs3)c(O)c2c1` gave a growth of 87.6%. `O=c1c2cccc(F)c2sc2c(NCCCNCCO)nc3ccccc3c12` was tested, and the growth was -18.3% (active).

— PubChem BioAssay (NCI)
